# Experiments:
# Assay in all cases: PBM binding z-score (relative to random genomic background probes); higher = stronger binding; sequences stand for … in GC…GCGATTGACAGCGTAGAATGAAGG
# [1] = system: PPARg:RXRa DBDmut IVT, anti-RXR (DBD mutation: RXRa K156A/R161A, NR concentration 270 nM, RXRa partner concentration 90 nM)
# Procedure, shortened: (§1)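 Regression normalization was applied to scanned fluorescence from custom Agilent 4×180K protein-binding microarrays. Before scanning, arrays were incubated 1 h with ligand-free nuclear receptor dimers, and binding was detected with antibodies against each partner (one per run). Binding z-scores use the random background probes as reference.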
# [2] = system: PPARg:RXRa IVT, anti-PPARg (NR concentration 270 nM, RXRa partner concentration 90 nM)
# Procedure, shortened: as §1
# [3] = system: PPARg DBDmut:RXRa IVT, anti-PPARg (DBD mutation: PPARg1 K132A/R137A, NR concentration 270 nM, RXRa partner concentration 90 nM)
# Procedure, shortened: as §1
# [4] = system: PPARg DBDmut IVT, anti-PPARg (DBD mutation: PPARg1 K132A/R137A, NR concentration 270 nM)
# Procedure, shortened: as §1
# [5] = system: PPARg homodimer (NR concentration 180 nM)
# Procedure, shortened: as §1
# [6] = system: PXR:RXRa (NR concentration 270 nM, RXRa partner concentration 90 nM)
# Procedure, shortened: as §1
# [7] = system: PXR homodimer (NR concentration 270 nM)
# Procedure, shortened: as §1
# [8] = system: RARa:RXR (NR concentration 270 nM, RXRa partner concentration 90 nM)
# Procedure, shortened: as §1
# [9] = system: RARa homodimer (NR concentration 270 nM)
# Procedure, shortened: as §1
# [10] = system: RARb:RXRa (NR concentration 270 nM, RXRa partner concentration 90 nM)
# Procedure, shortened: as §1
# [11] = system: RARb homodimer (NR concentration 270 nM)
# Procedure, shortened: as §1
# [12] = system: RARg:RXRa (NR concentration 270 nM, RXRa partner concentration 90 nM)
# Procedure, shortened: as §1
# [13] = system: RARg homodimer (NR concentration 270 nM)
# Procedure, shortened: as §1
# [14] = system: RXRa DBDmut IVT, anti-RXR (DBD mutation: RXRa K156A/R161A, NR concentration 90 nM)
# Procedure, shortened: as §1
# [15] = system: RXRa homodimer (NR concentration 180 nM)
# Procedure, shortened: as §1
# [16] = system: THRa:RXRa (NR concentration 90 nM, RXRa partner concentration 90 nM)
# Procedure, shortened: as §1
# [17] = system: THRa homodimer (NR concentration 90 nM)
# Procedure, shortened: as §1
# [18] = system: VDR homodimer (NR concentration 270 nM)
# Procedure, shortened: as §1
Sequence,PBM binding z-score [1],PBM binding z-score [2],PBM binding z-score [3],PBM binding z-score [4],PBM binding z-score [5],PBM binding z-score [6],PBM binding z-score [7],PBM binding z-score [8],PBM binding z-score [9],PBM binding z-score [10],PBM binding z-score [11],PBM binding z-score [12],PBM binding z-score [13],PBM binding z-score [14],PBM binding z-score [15],PBM binding z-score [16],PBM binding z-score [17],PBM binding z-score [18]
GCTTGTAGATCAAGGTTAAGCAAGACTAAGCTAA,1.5,1.36,-0.46,-0.377,0.0849,0.191,-0.43,1.07,-0.348,0.844,0.306,0.623,0.359,-0.0459,0.912,1.67,-0.236,-0.472
GCTCGGAGGATAAGGTCAGAGCTTTGTCCGTAGA,-0.248,0.29,-0.531,-1.51,0.565,1.86,-0.244,2.62,-0.904,3.29,3.31,2.92,3.06,0.342,2.71,3.33,2.82,0.184
ATATGTAGGTAATCGGGTCATTCAGTTTGCGCAT,7.17,7.38,2.95,2.04,1.76,2.84,6.06,2.79,1.35,1.6,2.15,2.06,1.32,1.13,2.55,3.16,2.46,3.14
ATCTCGAGGTAAAGTTCAGTGAAAGATCGATAGA,0.243,1.24,0.853,0.574,1.21,2.17,1.44,1.34,0.469,2.86,2.23,2.68,2.72,0.929,1.7,1.71,-0.0248,1.71
CGAACTAGGTCATCCAGGGCAGTGAATACATTGA,8.06,8.48,5.35,1.78,2.66,2.66,1.95,2.47,0.454,4.29,3.48,4.41,5.14,2.14,2.97,3.78,1.25,2.25
AGAATGAGGTTATGAAGATCAGGGAATTGCGGTC,3.44,2.45,0.386,-0.347,0.625,1.18,0.111,1.87,0.262,1.7,1.07,1.45,1.06,1.05,2.45,2.35,0.96,0.716
CCGACTGGGGCAGAAAGGTTACCATACCATCCGG,1.62,2.01,-0.897,-0.652,1.04,0.796,-0.416,1.49,-0.549,1.74,1.96,1.73,1.25,-0.648,1.61,0.85,-0.396,-0.314
CGTCAAAGTTCAAGGTAACGTAACAGAAAGCAGC,0.893,2.47,1.4,0.701,2.19,4.2,2.44,3.28,1.04,5.17,3.92,5.25,5.88,4.03,4.58,3,1.32,3.12
TCGAGTAGGTTAGGGTCATTCAGAATGGCGTCGA,2.47,2.77,-0.28,0.496,2.22,4.55,2.03,5.08,0.43,3.08,3.05,3.8,2.8,2.11,4.66,3.83,2.62,3.97
CCTCGGAGGACAGAAGGTAAGAGCTGTCCGCTTT,-0.432,-0.658,-1.58,-1.77,-0.354,-0.918,-0.487,-0.713,-0.583,0.19,-0.457,-0.117,0.0766,-0.382,-0.845,-0.0375,-0.566,-0.677
TCTTGTAGATCAATAGAGATTAAGAAAGTGCGCT,1.45,0.39,0.292,1.02,-0.0923,0.374,0.261,-0.0638,0.076,-0.192,-0.717,0.0195,0.0177,0.545,0.326,-0.317,-1.06,-0.336
TCTATTAGTTGGTTAGGGCAACCGAAACAGCGGA,1.47,0.862,1.18,0.941,0.798,0.158,0.345,0.342,1.17,0.848,0.686,0.47,0.667,0.779,0.412,0.638,0.431,0.587
GCTACTAGGTCAGGTTGGTCAGCTAACGGGTACG,7.04,6.37,0.412,0.27,1.12,0.422,-0.0861,0.74,0.258,3.26,2.98,2.63,3.84,0.551,1.24,1.85,1.16,0.983
CCTTACGGGTCACCGACAGGTTATAGCATTTGGA,2.51,4.22,0.292,0.016,3.32,4.11,-0.087,5.27,0.277,4.52,3.79,6.61,5.55,1.12,6.11,3.23,0.772,1.09
CATACAGGGTCAGCAAGGCCAGAGTAGGGACGGC,1.19,2.54,0.587,0.984,1.18,2.66,0.241,3.24,0.341,4.25,3.4,4.63,5.18,1.92,4.64,3.29,1.03,2.08
ATCGAAAGGTCGGGAGGTGAGTATACAGAAAGGC,0.224,1.47,2.2,1.16,1.74,2.12,0.567,2.81,1.38,3.48,2.92,3.82,3.34,0.594,3.58,2.21,0.967,0.718
AGAATGAGGTTACGATCAGGGAAACAGAATACAT,3.35,3.6,1.79,0.837,0.684,1.19,0.235,1.92,0.462,2.16,1.15,2.31,1.83,0.839,2.77,2.99,0.967,0.356
CGTCCAAGGTGAGCAGGTCAGTGAAAGCGACGTG,1.99,2.14,-0.318,-0.865,0.43,0.116,-0.516,0.783,-0.389,2.67,2.7,2.24,2.37,-0.254,1.09,2,0.649,-0.353
GCGACTGGGGCATCAGCACGTTACCATAACTTAA,3.89,3,0.00267,-0.723,-0.048,-0.493,-0.113,-0.399,-0.0529,0.327,0.000503,0.0207,0.311,0.239,0.0852,-0.219,-0.089,-0.335
AGAATGAGGTTATACGTAGATCACGGAAGAAAGT,4.13,2.15,1.62,1.21,0.376,1.19,0.48,1.72,0.335,1.53,0.646,1.96,1.21,2,2.38,2.11,0.348,0.934
TCCAGTTGGTCAAAGGTCACACACTCGAAATGCG,3.32,6.12,2.97,1.98,5.35,6.28,2.67,7.69,3.44,5.08,4.95,7.17,6.07,2.25,7.96,4.08,2.47,2.99
CTGACTGGGGCATAAGGTTACCATAAGCCAGCCC,4.6,4.79,0.707,-0.07,1.02,0.767,-0.461,1.62,-0.242,1.94,1.92,1.99,1.46,-0.277,1.4,2.42,1.35,-0.328
AGAATGACGTTATACGTAGATCAGGGAAGAAAGT,-1.31,-0.2,0.276,1.24,-0.321,-0.696,0.0404,-0.492,-0.733,-0.573,-0.508,-0.123,0.109,-0.541,-0.108,-0.592,-1.02,-0.467
ATCCAAAGGTCGACGAGGTGAGTATACACCGTTT,0.48,2.51,0.787,0.209,1.99,3.05,0.52,3.62,0.92,4.07,3.09,4.27,4.1,1.22,4.44,3.66,1.12,0.772
CCTTACGGGTCACTACAGGTTATAGCATCGGAGT,2.72,3.21,0.858,0.751,1.99,4.52,0.327,4.47,1.02,3.91,3.27,4.6,4.47,1.7,4.64,4.19,-0.0959,1.31
ATATGTAGGTTAAGGGGCATTCAGGTTGGTTCGC,7.2,7.11,2.3,1.88,2.29,2.12,1.83,1.92,1.47,1.78,2.06,1.58,1.19,1.17,1.85,1.82,1.46,2.03
CGAACGAGGACATGAGTTGATAGCAAATGCCGAT,0.314,0.0195,0.334,-0.107,0.0836,-0.249,0.0683,-0.232,0.565,0.496,0.159,0.527,1.16,1.52,0.107,2.23,1.28,0.998

# Source: the supplement of paper PMC6555819
